The full ranking holds about 33,000 sequences; the median of “E-score (-0.5 to 0.5)” is about -0.035, and the highest 2% start at about 0.35. The full list was thinned out, with the highest values kept by preference.
Target: T1, Pdr3 (UniProt P33200)
T1 sequence: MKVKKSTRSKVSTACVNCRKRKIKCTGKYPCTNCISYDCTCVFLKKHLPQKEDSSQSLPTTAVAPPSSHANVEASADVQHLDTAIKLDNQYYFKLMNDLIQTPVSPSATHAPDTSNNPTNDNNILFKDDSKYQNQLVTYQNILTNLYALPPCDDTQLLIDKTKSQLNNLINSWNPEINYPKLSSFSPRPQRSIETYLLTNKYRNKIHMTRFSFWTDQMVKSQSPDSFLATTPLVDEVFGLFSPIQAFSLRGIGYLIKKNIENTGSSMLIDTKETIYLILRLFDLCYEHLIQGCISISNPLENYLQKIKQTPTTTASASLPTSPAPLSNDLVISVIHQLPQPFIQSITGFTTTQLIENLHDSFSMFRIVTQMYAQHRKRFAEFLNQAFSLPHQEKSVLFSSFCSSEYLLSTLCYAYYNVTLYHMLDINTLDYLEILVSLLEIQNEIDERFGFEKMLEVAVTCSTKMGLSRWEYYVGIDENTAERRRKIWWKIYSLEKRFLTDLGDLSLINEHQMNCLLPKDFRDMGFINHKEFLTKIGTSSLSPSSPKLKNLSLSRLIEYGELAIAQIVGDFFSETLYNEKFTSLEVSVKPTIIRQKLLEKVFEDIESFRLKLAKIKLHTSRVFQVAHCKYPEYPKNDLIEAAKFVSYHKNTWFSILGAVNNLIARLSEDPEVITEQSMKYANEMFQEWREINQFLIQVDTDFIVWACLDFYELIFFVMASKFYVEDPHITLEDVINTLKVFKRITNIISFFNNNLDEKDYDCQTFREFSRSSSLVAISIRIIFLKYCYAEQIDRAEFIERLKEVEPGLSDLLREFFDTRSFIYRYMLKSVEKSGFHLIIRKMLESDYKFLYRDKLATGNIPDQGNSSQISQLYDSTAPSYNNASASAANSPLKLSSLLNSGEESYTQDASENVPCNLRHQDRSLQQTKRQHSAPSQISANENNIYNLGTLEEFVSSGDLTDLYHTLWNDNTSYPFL
Experiment: PBM E-score (8-mer binding enrichment) (E-score (-0.5 to 0.5)); higher = stronger / more preferred TF binding
Conditions: protein concentration: 200 nM; construct: GST-full length
How it was run: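 Yeast transcription factors carrying a GST tag, as full-length proteins or DNA-binding domains, were produced by PURExpress in vitro transcription/translation. About 100-200 nM protein was applied to universal all-10-mer Agilent arrays, double-stranded by primer extension on fresh or once-stripped slides. Bound protein was detected with fluorescent anti-GST, and scans were normalised with masliner. The Universal PBM Analysis Suite gave each ungapped eight-base word, pooled with its reverse complement, an E-score, a modified Wilcoxon-Mann-Whitney statistic.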

Going from ATATTCCG to CCATTCCG, the “PBM E-score” value falls from 0.426 to 0.425.

First: ATATTCCC
Second: CCATTCCC
The “PBM E-score” value of the first is higher: 0.266 for the first, 0.101 for the second.

First: ACATTCCT
Second: ATATTCCA
The “PBM E-score” value of the first is lower: -0.0606 for the first, 0.128 for the second.

Compared with ACATTCCG, CTCAAACC is lower in “PBM E-score” value: 0.439 for the first, -0.0558 for the second.

First: GACATCTA
Second: CAACTTTA
The “PBM E-score” value of the first is higher: -0.0109 for the first, -0.0602 for the second.

Compared with ATACTCGC, ACCAAGGT is lower in “PBM E-score” value: 0.162 for the first, -0.0204 for the second.

Compared with AGAGCGAC, AGGCCATA is higher in “PBM E-score” value: -0.135 for the first, -0.0791 for the second.

Compared with GCCGCGGC, GACGCGGC is lower in “PBM E-score” value: 0.484 for the first, 0.0937 for the second.

Going from GCGGCCGC to CCCGCGAC, the “PBM E-score” value falls from 0.35 to 0.175.

First: CCCGCGGC
Second: CCCGCGTC
The “PBM E-score” value of the first is higher: 0.488 for the first, 0.236 for the second.

Going from CAAATGGC to GCTACTAC, the “PBM E-score” value rises from -0.156 to 0.146.

Compared with CGATAGCG, AGGCCTTA is lower in “PBM E-score” value: 0.0636 for the first, -0.254 for the second.

First: CAGGTGGC
Second: ACTCCGTA
The “PBM E-score” value of the first is lower: -0.197 for the first, 0.13 for the second.

Going from GTTCCGTA to CTTCCGTA, the “PBM E-score” value falls from 0.471 to 0.379.

Going from ATTCCGTC to CCTCCGTA, the “PBM E-score” value falls from 0.42 to 0.222.

Going from CGTCCGTA to AATCCGTC, the “PBM E-score” value rises from 0.176 to 0.314.

Compared with ATTCCGTA, ACTCCGTC is lower in “PBM E-score” value: 0.417 for the first, 0.206 for the second.

Compared with AATCCGTA, GTCCCGTA is lower in “PBM E-score” value: 0.165 for the first, 0.159 for the second.

Compared with GTACCGTA, GGTATTAC is higher in “PBM E-score” value: 0.029 for the first, 0.225 for the second.

First: CTTTTAAA
Second: GGGCGTAC
The “PBM E-score” value of the first is higher: -0.00725 for the first, -0.00965 for the second.

Going from GCAGCAAA to CAGACCCG, the “PBM E-score” value rises from -0.103 to 0.279.

Compared with AATCGGTA, CTAGAACA is higher in “PBM E-score” value: -0.0123 for the first, 0.0618 for the second.

Compared with ATGCTACA, CAATAGAG is higher in “PBM E-score” value: -0.24 for the first, -0.166 for the second.

Compared with CTCGGCAG, CGAAATAG is lower in “PBM E-score” value: 0.219 for the first, 0.0496 for the second.

First: CCTCCGTC
Second: AATCCGTG
The “PBM E-score” value of the first is lower: 0.15 for the first, 0.237 for the second.

Compared with ACTCCGTG, CTTCCGTC is higher in “PBM E-score” value: 0.282 for the first, 0.403 for the second.

Compared with ATTCCGTG, CGTCCGTC is lower in “PBM E-score” value: 0.467 for the first, -0.0265 for the second.

First: AAAACTTC
Second: CACCGCTC
The “PBM E-score” value of the first is lower: -0.029 for the first, 0.0532 for the second.

First: GTTTTAGA
Second: GGGGGAGA
The “PBM E-score” value of the first is lower: -0.0726 for the first, -0.00585 for the second.

First: AGTTTCCC
Second: ATTTTCCA
The “PBM E-score” value of the first is lower: 0.0499 for the first, 0.122 for the second.

Going from ATTTCCCA to AGTTTCCG, the “PBM E-score” value rises from 0.0046 to 0.452.

Compared with CATTTCCC, ATTTTCCC is lower in “PBM E-score” value: 0.203 for the first, 0.151 for the second.

First: CATTTCCA
Second: ATTTCCCG
The “PBM E-score” value of the first is lower: -0.0296 for the first, 0.369 for the second.

First: AGTTTCCA
Second: CATTTCCG
The “PBM E-score” value of the first is lower: 0.0305 for the first, 0.411 for the second.

First: ATTTTCCG
Second: ATTTCCCC
The “PBM E-score” value of the first is higher: 0.432 for the first, 0.0635 for the second.

First: AAAAGTTG
Second: ATCAAAGC
The “PBM E-score” value of the first is lower: 0.00957 for the first, 0.0706 for the second.

First: AACTCGCT
Second: ATATACCC
The “PBM E-score” value of the first is lower: 0.0814 for the first, 0.102 for the second.

Going from CTACCGGA to CACCATAA, the “PBM E-score” value falls from 0.335 to -0.109.

Going from CGCCACAA to AATTTCCC, the “PBM E-score” value rises from -0.0528 to 0.0432.

Compared with AATTTCCT, AATTTCCG is higher in “PBM E-score” value: 0.0149 for the first, 0.442 for the second.

Going from AACTGTAC to ACGCCGCA, the “PBM E-score” value rises from -0.229 to 0.181.

Going from CGCACGGC to GCGACGGA, the “PBM E-score” value rises from 0.142 to 0.374.

CGCACGGA and CCGACGGA are the same in “PBM E-score” value: 0.413 for the first, 0.413 for the second.

Compared with CGGACGGC, CCGACGGC is lower in “PBM E-score” value: 0.244 for the first, 0.237 for the second.

Going from CGGACGGA to GGCACGGA, the “PBM E-score” value falls from 0.367 to 0.314.

Compared with GCGACGCA, CCGACGAA is higher in “PBM E-score” value: -0.126 for the first, 0.193 for the second.

Compared with GGGACGGA, ACGACGGA is lower in “PBM E-score” value: 0.33 for the first, 0.328 for the second.

First: AACTCCTG
Second: ATCTGGCA
The “PBM E-score” value of the first is lower: -0.193 for the first, -0.111 for the second.

First: AGCTGTCC
Second: GCGGGGCA
The “PBM E-score” value of the first is lower: -0.116 for the first, 0.129 for the second.

First: CATACCCC
Second: CCCACCGG
The “PBM E-score” value of the first is lower: 0.0622 for the first, 0.248 for the second.

Going from ATCTTCGA to AATCATGT, the “PBM E-score” value rises from -0.115 to -0.0895.

Compared with AGCGCCCT, CCAAGCCA is lower in “PBM E-score” value: 0.0102 for the first, -0.245 for the second.

First: GGAAGCCA
Second: CGGACGAC
The “PBM E-score” value of the first is lower: 0.0692 for the first, 0.196 for the second.

Going from GGGACGAA to CGGACGAA, the “PBM E-score” value rises from 0.162 to 0.372.

Going from TAGCGGGA to CAGCGGAC, the “PBM E-score” value rises from 0.14 to 0.176.

First: TAGCGGAA
Second: GAGCGGAC
The “PBM E-score” value of the first is higher: 0.357 for the first, 0.0792 for the second.

Going from TAGCGGCA to GAGCGGAA, the “PBM E-score” value rises from 0.107 to 0.415.

Going from CAGCGGAA to AAGCGGAG, the “PBM E-score” value falls from 0.429 to 0.0882.

Compared with AAGCGGAT, AAGCGGAA is higher in “PBM E-score” value: 0.309 for the first, 0.387 for the second.

Going from GAGCGGTA to CAGCGGAG, the “PBM E-score” value rises from 0.0552 to 0.274.

Going from AAGCTATT to ACACCACT, the “PBM E-score” value rises from -0.112 to 0.108.

First: CGTTGCCC
Second: AAGTGTGT
The “PBM E-score” value of the first is higher: 0.101 for the first, -0.187 for the second.

Going from CAACTAGA to GTTGTGAA, the “PBM E-score” value falls from -0.0997 to -0.142.

First: GAATCAGC
Second: TCGTTCAA
The “PBM E-score” value of the first is higher: -0.124 for the first, -0.125 for the second.

First: CCCGTGGA
Second: CCCGTGGC
The “PBM E-score” value of the first is higher: 0.395 for the first, 0.233 for the second.

Going from GCCGTGGA to TCCGTCGA, the “PBM E-score” value rises from 0.258 to 0.39.

Compared with TCCGTCAA, GCCGTCGA is lower in “PBM E-score” value: 0.375 for the first, 0.104 for the second.

Going from GCCGTCAA to CCCGTCGA, the “PBM E-score” value rises from -0.048 to 0.215.

Compared with ACCGTCAA, AAGCGAAG is lower in “PBM E-score” value: -0.00477 for the first, -0.0806 for the second.

First: ACCAGTAT
Second: AGTTGGTA
The “PBM E-score” value of the first is higher: 0.0888 for the first, -0.111 for the second.

Going from GTCATCCA to AACGGTAG, the “PBM E-score” value rises from -0.0723 to 0.0653.

Compared with AACGGAAT, AACGGTAT is lower in “PBM E-score” value: 0.468 for the first, -0.0131 for the second.

Going from AACGGAGT to AACGGAGG, the “PBM E-score” value falls from 0.373 to 0.185.

Going from AATGGAAG to AACGGACT, the “PBM E-score” value rises from 0.0364 to 0.0833.

Going from AACGGAAG to AACGGAGC, the “PBM E-score” value falls from 0.423 to 0.275.

Going from ACTTTCGA to AAAGTTCC, the “PBM E-score” value rises from -0.0188 to 0.2.

Compared with GGCGGGGA, ATTAGCAG is lower in “PBM E-score” value: 0.292 for the first, -0.0762 for the second.

Compared with ATGCGCAT, AATCCTCA is lower in “PBM E-score” value: 0.165 for the first, -0.244 for the second.

Going from ACTATCCC to AACGACCG, the “PBM E-score” value falls from 0.165 to -0.146.

Going from CCAATTAC to GAGATAAA, the “PBM E-score” value rises from -0.099 to 0.122.

First: AACGCGGG
Second: CACGCGGA
The “PBM E-score” value of the first is lower: 0.332 for the first, 0.38 for the second.

Going from AACGCGGC to AACGCGGA, the “PBM E-score” value rises from 0.123 to 0.358.

First: CACGCGGC
Second: CACGCGGG
The “PBM E-score” value of the first is lower: -0.00292 for the first, 0.0841 for the second.

Compared with ATGTACCG, GAGTGCTA is lower in “PBM E-score” value: -0.0139 for the first, -0.0621 for the second.

Going from CTGGGAGC to CAAAAAAA, the “PBM E-score” value rises from -0.192 to 0.211.

Going from AAGCAAAG to CACAGCAG, the “PBM E-score” value falls from -0.213 to -0.234.

From the supplement of paper PMC3334620
